Experiments:
Assay in all cases: DAPPL (digital affinity profiling via proximity ligation, sequencing); 10 mM Tris-HCl pH 7.5, 50 mM NaCl, 1 mM DTT, 4% glycerol, room temperature, 30 min; GST-TFs on glutathione beads, 16-mer random dsDNA library, 0.1% formaldehyde crosslink after washing; high values mean tight binding
FLI1 = target: T1, FLI1 (Homo sapiens, UniProt Q01543 1-452); conditions: protein: recombinant; tags: N-terminal GST; dsDNA, one strand shown
T1 sequence: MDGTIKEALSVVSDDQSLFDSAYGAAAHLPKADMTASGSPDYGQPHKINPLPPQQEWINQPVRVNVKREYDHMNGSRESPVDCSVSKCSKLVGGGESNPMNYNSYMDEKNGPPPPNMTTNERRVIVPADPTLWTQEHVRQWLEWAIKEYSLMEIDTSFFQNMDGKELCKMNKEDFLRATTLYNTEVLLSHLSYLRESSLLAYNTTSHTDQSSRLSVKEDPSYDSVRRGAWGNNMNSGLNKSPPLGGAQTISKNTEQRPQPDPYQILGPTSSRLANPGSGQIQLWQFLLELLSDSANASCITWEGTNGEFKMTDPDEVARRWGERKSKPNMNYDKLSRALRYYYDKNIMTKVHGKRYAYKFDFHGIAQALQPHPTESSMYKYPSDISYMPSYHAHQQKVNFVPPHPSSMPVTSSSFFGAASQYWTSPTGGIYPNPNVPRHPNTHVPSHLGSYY
In short: (§1)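 After expression in yeast as GST fusions, human transcription factors were bound to glutathione beads, DNA-barcoded and mixed with a tag-only sample. The pools were incubated with 200 nmole of a 16-mer random double-stranded DNA library in Tris/NaCl/DTT/glycerol buffer (30 min, room temperature), washed and crosslinked with 0.1% formaldehyde. Proximity ligation with BsaI/T4 ligase ran for 1 h at 37 °C, before PCR amplification and sequencing on an Illumina NextSeq500. Binding signal is a hexamer's read frequency for a factor divided by its frequency for the tag-only sample.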

ELK1 = target: T2, ELK1 (Homo sapiens, UniProt P19419 1-428); conditions: protein: recombinant; tags: N-terminal GST; dsDNA, one strand shown
T2 sequence: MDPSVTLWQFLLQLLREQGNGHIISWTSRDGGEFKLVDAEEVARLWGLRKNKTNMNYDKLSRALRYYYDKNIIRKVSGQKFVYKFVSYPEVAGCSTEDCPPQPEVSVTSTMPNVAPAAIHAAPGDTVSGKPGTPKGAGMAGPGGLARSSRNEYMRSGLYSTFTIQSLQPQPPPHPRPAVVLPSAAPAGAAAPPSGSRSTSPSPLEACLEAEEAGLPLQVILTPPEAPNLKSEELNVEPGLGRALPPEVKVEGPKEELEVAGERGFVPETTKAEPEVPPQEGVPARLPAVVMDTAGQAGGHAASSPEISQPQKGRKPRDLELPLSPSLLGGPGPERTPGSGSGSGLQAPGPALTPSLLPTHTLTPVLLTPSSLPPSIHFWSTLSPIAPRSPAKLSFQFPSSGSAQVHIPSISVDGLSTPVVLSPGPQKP
In short: as §1

GABPA = target: T3, GABPA (Homo sapiens, UniProt Q06546 1-454); conditions: protein: recombinant; tags: N-terminal GST; dsDNA, one strand shown
T3 sequence: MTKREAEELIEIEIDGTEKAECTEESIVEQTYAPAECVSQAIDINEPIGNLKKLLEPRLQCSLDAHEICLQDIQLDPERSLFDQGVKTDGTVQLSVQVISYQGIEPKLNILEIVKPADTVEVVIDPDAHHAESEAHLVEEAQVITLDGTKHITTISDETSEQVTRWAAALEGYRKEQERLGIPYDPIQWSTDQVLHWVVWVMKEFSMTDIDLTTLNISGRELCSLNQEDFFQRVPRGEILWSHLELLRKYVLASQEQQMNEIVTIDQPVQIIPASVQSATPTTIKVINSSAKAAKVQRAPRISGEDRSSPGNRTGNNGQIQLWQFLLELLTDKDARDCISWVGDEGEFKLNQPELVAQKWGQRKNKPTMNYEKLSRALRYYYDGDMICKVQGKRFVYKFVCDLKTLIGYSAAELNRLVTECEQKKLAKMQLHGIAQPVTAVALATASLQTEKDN
In short: as §1

ERG = target: T4, ERG (Homo sapiens, UniProt P11308 1-479); conditions: protein: recombinant; tags: N-terminal GST; dsDNA, one strand shown
T4 sequence: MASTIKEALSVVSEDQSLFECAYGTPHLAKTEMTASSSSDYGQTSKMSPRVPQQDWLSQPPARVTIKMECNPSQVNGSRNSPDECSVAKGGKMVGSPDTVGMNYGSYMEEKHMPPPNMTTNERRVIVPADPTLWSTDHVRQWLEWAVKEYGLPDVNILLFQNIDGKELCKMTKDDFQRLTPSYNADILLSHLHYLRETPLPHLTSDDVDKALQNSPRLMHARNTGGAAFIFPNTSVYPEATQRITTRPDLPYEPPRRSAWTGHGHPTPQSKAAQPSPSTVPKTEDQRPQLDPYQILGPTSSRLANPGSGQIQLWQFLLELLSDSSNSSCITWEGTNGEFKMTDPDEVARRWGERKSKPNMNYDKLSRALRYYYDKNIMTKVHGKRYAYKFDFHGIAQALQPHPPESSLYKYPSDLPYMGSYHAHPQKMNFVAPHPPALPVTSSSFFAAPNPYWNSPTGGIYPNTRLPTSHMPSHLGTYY
In short: as §1

ELF1 = ELF1 (Homo sapiens, UniProt P32519 1-619); conditions: protein: recombinant; tags: N-terminal GST; dsDNA, one strand shown
In short: as §1

EHF = target: T5, EHF (Homo sapiens, UniProt Q9NZC4 1-300); conditions: protein: recombinant; tags: N-terminal GST; dsDNA, one strand shown
T5 sequence: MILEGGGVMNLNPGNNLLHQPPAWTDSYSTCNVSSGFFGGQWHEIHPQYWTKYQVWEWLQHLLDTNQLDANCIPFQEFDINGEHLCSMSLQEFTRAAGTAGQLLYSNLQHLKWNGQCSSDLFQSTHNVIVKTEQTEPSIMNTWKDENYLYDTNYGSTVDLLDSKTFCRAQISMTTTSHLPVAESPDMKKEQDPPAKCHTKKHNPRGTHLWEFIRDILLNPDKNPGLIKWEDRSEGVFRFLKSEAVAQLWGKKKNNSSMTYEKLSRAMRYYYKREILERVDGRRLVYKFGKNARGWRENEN
In short: as §1

SPI1 = SPI1 (Homo sapiens, UniProt P17947 1-270); conditions: protein: recombinant; tags: N-terminal GST; dsDNA, one strand shown
In short: as §1

SPIB = SPIB (Homo sapiens, UniProt Q01892 1-262); conditions: protein: recombinant; tags: N-terminal GST; dsDNA, one strand shown
In short: as §1

ELK3 = target: T6, ELK3 (Homo sapiens, UniProt P41970 1-407); conditions: protein: recombinant; tags: N-terminal GST; dsDNA, one strand shown
T6 sequence: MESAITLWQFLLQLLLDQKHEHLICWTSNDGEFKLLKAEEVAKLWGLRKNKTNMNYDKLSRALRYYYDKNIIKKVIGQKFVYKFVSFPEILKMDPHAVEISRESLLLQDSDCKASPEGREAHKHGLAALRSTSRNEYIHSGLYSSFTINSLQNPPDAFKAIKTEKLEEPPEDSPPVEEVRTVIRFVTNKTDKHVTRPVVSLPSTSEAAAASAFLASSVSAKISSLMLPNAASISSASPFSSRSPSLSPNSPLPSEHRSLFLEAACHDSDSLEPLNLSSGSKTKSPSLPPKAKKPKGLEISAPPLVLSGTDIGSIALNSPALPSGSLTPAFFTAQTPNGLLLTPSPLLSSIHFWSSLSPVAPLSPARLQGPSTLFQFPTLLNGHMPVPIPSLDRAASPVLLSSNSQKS
In short: as §1

FEV = target: T7, FEV (Homo sapiens, UniProt Q99581 1-238); conditions: protein: recombinant; tags: N-terminal GST; dsDNA, one strand shown
T7 sequence: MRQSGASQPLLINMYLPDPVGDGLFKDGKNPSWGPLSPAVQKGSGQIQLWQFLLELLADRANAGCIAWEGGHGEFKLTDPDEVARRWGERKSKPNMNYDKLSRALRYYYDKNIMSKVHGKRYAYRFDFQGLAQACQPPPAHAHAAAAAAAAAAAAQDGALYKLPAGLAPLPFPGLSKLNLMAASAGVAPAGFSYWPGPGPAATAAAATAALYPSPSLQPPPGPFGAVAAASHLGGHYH
In short: as §1

ETV5 = ETV5 (Homo sapiens, UniProt P41161 1-510); conditions: protein: recombinant; tags: N-terminal GST; dsDNA, one strand shown
In short: as §1

HSF1 = HSF1 (Homo sapiens, UniProt Q00613 1-529); conditions: protein: recombinant; tags: N-terminal GST; chain copies: 3; dsDNA, one strand shown
In short: as §1

SPIC = target: T8, SPIC (Homo sapiens, UniProt Q8N5J4 1-248); conditions: protein: recombinant; tags: N-terminal GST; dsDNA, one strand shown
T8 sequence: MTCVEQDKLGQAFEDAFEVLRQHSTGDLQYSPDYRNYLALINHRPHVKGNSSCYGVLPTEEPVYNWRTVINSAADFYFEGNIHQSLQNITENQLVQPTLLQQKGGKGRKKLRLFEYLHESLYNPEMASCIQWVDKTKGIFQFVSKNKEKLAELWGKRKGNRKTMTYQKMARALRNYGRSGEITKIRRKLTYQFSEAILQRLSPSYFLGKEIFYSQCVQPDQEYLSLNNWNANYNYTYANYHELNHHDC
In short: as §1

ELF4 = ELF4 (Homo sapiens, UniProt Q99607 1-663); conditions: protein: recombinant; tags: N-terminal GST; dsDNA, one strand shown
In short: as §1

ELK4 = target: T9, ELK4 (Homo sapiens, UniProt P28324-2 1-405); conditions: protein: recombinant; tags: N-terminal GST; dsDNA, one strand shown
T9 sequence: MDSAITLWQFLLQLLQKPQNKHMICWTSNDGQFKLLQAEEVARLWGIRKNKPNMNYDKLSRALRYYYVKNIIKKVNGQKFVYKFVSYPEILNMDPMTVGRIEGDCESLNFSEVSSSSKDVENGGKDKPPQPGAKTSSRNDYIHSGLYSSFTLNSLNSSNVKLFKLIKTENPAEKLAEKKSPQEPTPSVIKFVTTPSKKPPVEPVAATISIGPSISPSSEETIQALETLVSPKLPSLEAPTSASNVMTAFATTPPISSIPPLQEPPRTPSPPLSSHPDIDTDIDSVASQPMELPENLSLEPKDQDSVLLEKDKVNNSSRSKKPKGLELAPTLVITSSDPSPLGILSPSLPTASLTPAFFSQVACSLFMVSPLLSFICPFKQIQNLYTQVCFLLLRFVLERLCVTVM
In short: as §1

ETV2 = target: T10, ETV2 (Homo sapiens, UniProt O00321 1-342); conditions: protein: recombinant; tags: N-terminal GST; dsDNA, one strand shown
T10 sequence: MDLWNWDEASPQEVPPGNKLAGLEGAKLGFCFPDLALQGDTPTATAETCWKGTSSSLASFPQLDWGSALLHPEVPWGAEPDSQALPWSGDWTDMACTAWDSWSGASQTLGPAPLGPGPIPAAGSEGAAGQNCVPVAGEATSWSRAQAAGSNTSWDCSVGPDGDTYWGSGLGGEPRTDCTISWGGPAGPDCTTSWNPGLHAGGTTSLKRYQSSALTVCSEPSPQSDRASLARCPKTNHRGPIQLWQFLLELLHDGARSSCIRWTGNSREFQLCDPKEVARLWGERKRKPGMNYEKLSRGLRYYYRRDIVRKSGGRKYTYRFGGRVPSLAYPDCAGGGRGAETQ
In short: as §1

ELF3 = target: T11, ELF3 (Homo sapiens, UniProt P78545 1-371); conditions: protein: recombinant; tags: N-terminal GST; dsDNA, one strand shown
T11 sequence: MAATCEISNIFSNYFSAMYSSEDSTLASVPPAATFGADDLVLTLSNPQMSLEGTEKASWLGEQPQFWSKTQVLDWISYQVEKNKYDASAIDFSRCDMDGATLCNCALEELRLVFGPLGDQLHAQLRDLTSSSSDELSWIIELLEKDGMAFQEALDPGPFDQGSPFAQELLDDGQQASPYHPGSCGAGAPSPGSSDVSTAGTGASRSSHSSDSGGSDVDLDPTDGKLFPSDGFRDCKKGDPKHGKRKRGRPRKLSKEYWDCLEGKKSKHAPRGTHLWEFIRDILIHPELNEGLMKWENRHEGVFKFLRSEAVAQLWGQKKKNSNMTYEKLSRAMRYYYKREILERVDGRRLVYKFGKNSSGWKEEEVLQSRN
In short: as §1

CRX = CRX (Homo sapiens, UniProt O43186 1-299); conditions: protein: recombinant; tags: N-terminal GST; dsDNA, one strand shown
In short: as §1

ETV1 = ETV1 (Homo sapiens, UniProt P50549 1-477); conditions: protein: recombinant; tags: N-terminal GST; dsDNA, one strand shown
In short: as §1

Chain of ETV5 (P41161 whole entry): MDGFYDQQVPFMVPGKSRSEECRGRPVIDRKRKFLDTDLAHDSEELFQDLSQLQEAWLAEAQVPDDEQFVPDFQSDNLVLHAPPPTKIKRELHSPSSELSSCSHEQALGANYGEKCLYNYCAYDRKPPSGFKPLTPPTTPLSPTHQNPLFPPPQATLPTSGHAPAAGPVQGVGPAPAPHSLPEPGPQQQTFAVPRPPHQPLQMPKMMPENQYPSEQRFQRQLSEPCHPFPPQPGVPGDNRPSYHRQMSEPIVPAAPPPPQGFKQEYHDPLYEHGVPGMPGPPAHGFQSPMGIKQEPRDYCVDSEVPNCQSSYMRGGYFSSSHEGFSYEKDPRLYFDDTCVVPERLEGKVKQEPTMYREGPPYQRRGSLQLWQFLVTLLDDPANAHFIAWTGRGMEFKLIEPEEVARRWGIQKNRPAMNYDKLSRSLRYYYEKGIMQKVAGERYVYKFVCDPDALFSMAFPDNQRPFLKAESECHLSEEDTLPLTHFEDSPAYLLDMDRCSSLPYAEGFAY
Chain of ETV1 (P50549 whole entry): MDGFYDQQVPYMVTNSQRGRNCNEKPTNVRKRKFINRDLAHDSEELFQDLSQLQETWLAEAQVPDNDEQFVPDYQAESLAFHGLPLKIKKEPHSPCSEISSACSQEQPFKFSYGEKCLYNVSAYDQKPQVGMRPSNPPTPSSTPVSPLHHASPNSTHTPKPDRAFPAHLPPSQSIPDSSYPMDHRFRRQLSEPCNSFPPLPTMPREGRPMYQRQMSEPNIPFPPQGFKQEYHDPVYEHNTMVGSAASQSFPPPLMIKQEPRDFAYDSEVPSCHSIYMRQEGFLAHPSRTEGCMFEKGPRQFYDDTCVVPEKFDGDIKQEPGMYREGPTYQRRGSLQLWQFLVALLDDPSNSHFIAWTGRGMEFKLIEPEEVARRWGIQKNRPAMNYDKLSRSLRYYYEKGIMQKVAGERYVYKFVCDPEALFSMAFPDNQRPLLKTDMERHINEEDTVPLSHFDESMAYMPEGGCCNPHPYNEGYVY
Chain of SPIB (Q01892 whole entry): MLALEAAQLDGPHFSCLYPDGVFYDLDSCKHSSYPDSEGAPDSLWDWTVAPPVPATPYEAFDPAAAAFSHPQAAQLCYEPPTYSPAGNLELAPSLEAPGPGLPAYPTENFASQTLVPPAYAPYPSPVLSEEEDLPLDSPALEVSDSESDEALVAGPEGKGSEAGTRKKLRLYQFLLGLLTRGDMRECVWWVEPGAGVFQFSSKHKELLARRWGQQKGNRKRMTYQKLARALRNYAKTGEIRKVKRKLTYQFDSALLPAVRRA
Chain of ELF1 (P32519 whole entry): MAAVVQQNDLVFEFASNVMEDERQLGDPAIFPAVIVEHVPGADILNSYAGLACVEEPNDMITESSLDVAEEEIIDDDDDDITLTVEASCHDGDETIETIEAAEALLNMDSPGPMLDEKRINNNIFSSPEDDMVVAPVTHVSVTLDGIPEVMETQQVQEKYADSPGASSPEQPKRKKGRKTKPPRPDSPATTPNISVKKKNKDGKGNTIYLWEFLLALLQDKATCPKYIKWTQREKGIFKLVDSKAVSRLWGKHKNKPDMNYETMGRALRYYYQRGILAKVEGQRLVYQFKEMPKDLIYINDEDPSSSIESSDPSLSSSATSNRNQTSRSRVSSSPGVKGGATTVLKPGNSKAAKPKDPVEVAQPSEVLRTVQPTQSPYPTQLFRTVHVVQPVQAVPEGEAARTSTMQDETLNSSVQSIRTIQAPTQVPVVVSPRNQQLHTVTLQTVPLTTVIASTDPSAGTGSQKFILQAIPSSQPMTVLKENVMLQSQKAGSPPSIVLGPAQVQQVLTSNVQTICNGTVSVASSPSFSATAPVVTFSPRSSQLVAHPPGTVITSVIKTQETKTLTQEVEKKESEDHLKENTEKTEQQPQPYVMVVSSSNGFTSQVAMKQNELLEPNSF
Chain of HSF1 (Q00613 whole entry): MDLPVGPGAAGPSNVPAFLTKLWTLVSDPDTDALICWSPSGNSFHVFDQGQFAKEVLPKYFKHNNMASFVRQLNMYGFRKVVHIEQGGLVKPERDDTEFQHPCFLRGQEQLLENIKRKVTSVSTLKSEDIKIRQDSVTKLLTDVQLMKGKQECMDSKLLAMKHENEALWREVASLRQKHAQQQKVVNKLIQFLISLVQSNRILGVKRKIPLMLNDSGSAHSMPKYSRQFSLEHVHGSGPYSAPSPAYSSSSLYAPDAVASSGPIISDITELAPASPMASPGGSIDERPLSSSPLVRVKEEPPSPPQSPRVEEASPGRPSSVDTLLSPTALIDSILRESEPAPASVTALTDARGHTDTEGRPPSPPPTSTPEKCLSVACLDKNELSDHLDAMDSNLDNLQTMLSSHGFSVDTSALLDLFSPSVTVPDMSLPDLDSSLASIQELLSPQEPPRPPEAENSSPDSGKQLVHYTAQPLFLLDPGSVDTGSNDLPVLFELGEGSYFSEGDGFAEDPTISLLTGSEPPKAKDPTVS
Chain of CRX (O43186 whole entry): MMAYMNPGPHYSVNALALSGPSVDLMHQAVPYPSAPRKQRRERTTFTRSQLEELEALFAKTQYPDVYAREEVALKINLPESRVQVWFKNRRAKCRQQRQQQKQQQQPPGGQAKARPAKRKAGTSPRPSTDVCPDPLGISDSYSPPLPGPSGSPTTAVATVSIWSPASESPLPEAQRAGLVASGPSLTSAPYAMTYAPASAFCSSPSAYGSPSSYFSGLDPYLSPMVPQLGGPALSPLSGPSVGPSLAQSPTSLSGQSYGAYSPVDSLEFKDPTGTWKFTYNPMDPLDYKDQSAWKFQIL
Chain of ELF4 (Q99607 whole entry): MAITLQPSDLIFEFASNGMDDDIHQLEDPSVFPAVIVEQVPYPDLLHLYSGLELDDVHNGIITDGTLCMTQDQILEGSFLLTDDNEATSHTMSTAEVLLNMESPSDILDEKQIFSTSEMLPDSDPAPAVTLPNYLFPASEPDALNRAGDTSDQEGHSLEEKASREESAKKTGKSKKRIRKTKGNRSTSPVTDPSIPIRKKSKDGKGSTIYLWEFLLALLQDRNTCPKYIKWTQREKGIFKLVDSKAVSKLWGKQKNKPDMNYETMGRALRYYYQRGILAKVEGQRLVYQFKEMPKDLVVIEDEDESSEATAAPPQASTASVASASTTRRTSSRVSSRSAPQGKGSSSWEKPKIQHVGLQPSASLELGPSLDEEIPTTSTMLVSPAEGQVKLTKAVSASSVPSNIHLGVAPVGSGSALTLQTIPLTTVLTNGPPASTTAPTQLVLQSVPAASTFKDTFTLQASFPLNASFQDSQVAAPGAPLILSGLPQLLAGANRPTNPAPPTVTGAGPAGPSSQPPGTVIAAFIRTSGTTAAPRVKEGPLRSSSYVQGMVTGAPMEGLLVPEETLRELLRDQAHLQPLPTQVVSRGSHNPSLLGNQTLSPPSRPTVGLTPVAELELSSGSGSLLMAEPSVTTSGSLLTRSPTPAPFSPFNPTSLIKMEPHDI

TATTCT was tested. Which binding signal (FLI1) did it give?
The binding signal was 1.45 fold enrichment (6-mer frequency, TF over GST control).

And the binding signal (ELK1)?
The binding signal was 1.28 fold enrichment (6-mer frequency, TF over GST control).

And the binding signal (GABPA)?
Its binding signal is 1.43 fold enrichment (6-mer frequency, TF over GST control).

What about the binding signal (ERG) of the same sequence?
Its binding signal is 1.31 fold enrichment (6-mer frequency, TF over GST control).

And the binding signal (ELF1)?
The binding signal was 1.33 fold enrichment (6-mer frequency, TF over GST control).

And the binding signal (EHF)?
Its binding signal is 1.39 fold enrichment (6-mer frequency, TF over GST control).

And the binding signal (SPI1)?
Its binding signal is 1.31 fold enrichment (6-mer frequency, TF over GST control).

What about the binding signal (SPIB) of the same sequence?
Its binding signal is 1.19 fold enrichment (6-mer frequency, TF over GST control).

And the binding signal (ELK3)?
The binding signal was 1.33 fold enrichment (6-mer frequency, TF over GST control).

What about the binding signal (FEV) of the same sequence?
Its binding signal is 1.27 fold enrichment (6-mer frequency, TF over GST control).

And the binding signal (ETV5)?
The binding signal was 1.33 fold enrichment (6-mer frequency, TF over GST control).

What about the binding signal (HSF1) of the same sequence?
Its binding signal is 2.77 fold enrichment (6-mer frequency, TF over GST control).

What about the binding signal (SPIC) of the same sequence?
The binding signal was 1.28 fold enrichment (6-mer frequency, TF over GST control).

What about the binding signal (ELF4) of the same sequence?
The binding signal was 1.38 fold enrichment (6-mer frequency, TF over GST control).

What about the binding signal (ELK4) of the same sequence?
Its binding signal is 1.37 fold enrichment (6-mer frequency, TF over GST control).

What about the binding signal (ETV2) of the same sequence?
The binding signal was 1.29 fold enrichment (6-mer frequency, TF over GST control).

What about the binding signal (ELF3) of the same sequence?
The binding signal was 1.38 fold enrichment (6-mer frequency, TF over GST control).

And the binding signal (CRX)?
Its binding signal is 1.9 fold enrichment (6-mer frequency, TF over GST control).

And the binding signal (ETV1)?
The binding signal was 1.4 fold enrichment (6-mer frequency, TF over GST control).

From PMC7862700, “An all-to-all approach to the identification of sequence-specific readers for epigenetic DNA modifications on cytosine”
